The list is not random: actives were taken first. Their share in the collection is about 2.1%.
ERAP1 HTS inh: ERAP1 (human) enzyme inhibition | AID 652197 | Q9NZ08 | actives 0.15% (n = 340,000) | recombinant ERAP1, Leu-AMC fluorescence, 60 min | inhibition, % at 10.7 µM;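 active means mean replicate inhibition of at least 30%, or all replicates individually reaching that 30% level; inactive means mean below 30% and not every replicate reaching it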;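 further: 0% = neutral control wells and 100% = L-leucinethiol positive control wells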
Target sequence (Q9NZ08 whole entry, looked up): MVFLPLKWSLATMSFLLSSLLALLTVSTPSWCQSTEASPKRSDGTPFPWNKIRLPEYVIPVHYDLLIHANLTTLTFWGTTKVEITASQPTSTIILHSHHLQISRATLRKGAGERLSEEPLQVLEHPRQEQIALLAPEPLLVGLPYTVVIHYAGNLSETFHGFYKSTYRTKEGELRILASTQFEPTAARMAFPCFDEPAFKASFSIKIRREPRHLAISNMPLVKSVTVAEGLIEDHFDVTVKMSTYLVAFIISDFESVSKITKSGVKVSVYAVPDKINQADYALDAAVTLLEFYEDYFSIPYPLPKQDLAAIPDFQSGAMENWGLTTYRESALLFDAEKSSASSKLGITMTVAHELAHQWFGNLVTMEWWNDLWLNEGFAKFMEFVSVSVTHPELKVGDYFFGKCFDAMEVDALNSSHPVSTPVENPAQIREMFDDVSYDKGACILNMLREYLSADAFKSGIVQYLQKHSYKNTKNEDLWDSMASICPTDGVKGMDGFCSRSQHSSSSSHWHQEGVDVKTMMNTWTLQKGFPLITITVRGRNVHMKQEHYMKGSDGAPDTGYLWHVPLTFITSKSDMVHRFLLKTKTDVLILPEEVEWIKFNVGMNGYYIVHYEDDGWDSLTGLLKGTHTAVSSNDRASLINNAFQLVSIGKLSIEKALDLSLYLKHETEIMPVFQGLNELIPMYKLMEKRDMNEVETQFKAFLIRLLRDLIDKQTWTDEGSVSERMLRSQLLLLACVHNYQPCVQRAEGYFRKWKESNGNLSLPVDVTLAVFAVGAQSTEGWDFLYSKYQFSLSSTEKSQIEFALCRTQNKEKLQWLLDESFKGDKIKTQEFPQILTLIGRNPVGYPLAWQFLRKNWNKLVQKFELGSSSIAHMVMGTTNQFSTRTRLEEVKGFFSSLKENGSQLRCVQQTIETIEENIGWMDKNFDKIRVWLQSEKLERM
CFTR F508del cor: CFTR F508del correction in bronchial cells | CFBE cells, YFP halide quenching; stimulated with forskolin plus potentiator P3; % fluorescence drop versus neutral controls | activity (quench increase), % at 7.58 µM | actives 0.36% (n = 350,000) | AID 720511;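 active means mean added fluorescence quench of at least 8% versus neutral control, with both replicates also reaching 8%; inconclusive means only one of the mean or replicate conditions met; inactive means mean below 8% and not both replicates reaching 8%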;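 further: cells transiently co-express mutant CFTR-F508del with the halide-sensitive YFP; corrector assay measuring rescue of mutant channel to the surface after 24 h compound exposure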
ARNT-TACC3 inh: disrupts binding between human ARNT and TACC3 | actives 0.66% (n = 390,000) | inhibition, % at 9.99 µM | Q9Y6A5 | AlphaScreen His-ARNT PAS-B/GST-TACC3 binding, luminescence; TACC3 fragment carries E629A point mutation;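 active means mean inhibition of replicates at least 50% and at least half of replicates each reaching 50%; inconclusive means half or more replicates reach 50% but mean below 50%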;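 further: 0% = complete ARNT plus TACC3 wells and 100% = ARNT alone without TACC3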
Ecoli rRNA inh: selective bacterial rRNA inhibition in E. coli; AID 720706; E. coli WT GFP vs humanized-ribosome RFP mutants, fluorescence, 24 h; hits give low values; DMSO median 0, no signal -100; actives 1.6% (n = 350,000); GFP signal change (wild-type ribosome), % (concentration not given with the values);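 active means significant combined selectivity score with lowered wild-type GFP, culture density cut under 30%, mutant RFP and density less affected; inactive means any of these conditions unmet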
PvdQ inh: P. aeruginosa PvdQ acylase inhibition; inhibition, % at 10 µM; AID 488965; purified PvdQ acylase, fluorescence plate reader; actives 0.063% (n = 340,000); in the data active means inhibition above about 30%, passing the limit was not always enough; inconclusive means no clear call, values can overlap the other calls;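 further: 0% = vehicle neutral wells and 100% = reference inhibitor wells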
* = called active by the depositor; u = inconclusive; x = no result given.

SMILES	ERAP1 HTS inh	CFTR F508del cor	ARNT-TACC3 inh	Ecoli rRNA inh	PvdQ inh
C[C@@H]1CN([C@@H](C)CO)C(=O)Cc2cc(NC(=O)Nc3ccc4c(c3)OCO4)ccc2O[C@@H]1CN(C)S(=O)(=O)c1ccccc1	-0.6	-0.8	x	1.2	x
COc1cc(C(=O)Nc2ccc3c(c2)CCN3C(C)=O)cc(OC)c1OC	1.2	11.5*	-3.7	1.9	-16.5
O=C(C[C@@H]1C=C[C@H](NC(=O)C2CC2)[C@H](CO)O1)NCC1CC1	-1.0	-0.3	-13.5	3.2	x
COc1ccc(-c2nn(-c3ccccc3)cc2C(=O)NC(=S)NNC(=O)c2ccncc2)cc1	-0.2	2.1	46.1*	-37.8	-3.4
Cc1ccc(NC(=O)c2ccc([N+](=O)[O-])cc2Cl)nc1	-0.7	-0.6	2.1	6.9	9.9
O=C(COc1ccccc1Br)c1ccc2c(c1)OCO2	-1.0	-2.9	-1.4	-2.6	10.7
COC(=O)Nc1ccc(SCC(=O)c2ccc(Cl)cc2)cc1	4.7	-1.1	-26.3	-36.8	-2.6
O=C(N[C@H]1C=C[C@H](CC(=O)N2CCN(c3ccccc3)CC2)O[C@H]1CO)c1ccccc1	-0.6	-1.2	-2.8	0.2	x
CC(C)NC(=O)Nc1ccc2c(c1)C(=O)N([C@H](C)CO)C[C@@H](C)[C@@H](CN(C)C(=O)NC1CCCCC1)OCCCC[C@H](C)O2	0.3	1.8	2.5	0.3	x
O=C(N/N=C/c1ccc2c(c1)OCO2)c1ccc2c(c1)OCO2	0.4	0.8	0.6	-2.8	-4.2
O=C(Nc1cc(Br)ccc1O)C1CC(c2c(F)cccc2Cl)=NO1 (stereo not given)	0.0	x	-0.1	-36.0*	-12.5
Cc1cc(NC(=O)c2cc([N+](=O)[O-])ccc2Cl)no1	0.1	-3.0	-5.0	x	87.8*
O=C(N/N=C/c1c[nH]c2ccccc12)c1cc(-c2ccccc2)n[nH]1	-0.5	1.5	1.1	-34.4*	-6.8
O=C(C[n+]1ccccc1)N/N=C/c1ccccc1F	1.5	-2.5	x	17.9	-13.1
O=C(C[C@H]1CC[C@@H]2[C@H](COC[C@H](O)CN2C(=O)c2ccccc2)O1)N1CCOCC1	-0.7	0.8	0.8	0.9	x
CCc1ccc(S(=O)(=O)/N=C2/C=C(Sc3ncn[nH]3)C(=O)c3ccccc32)cc1	x	x	35.8*	x	13.9
COc1ccc(N2CCN(C(=O)c3ccc(NS(=O)(=O)c4cccs4)cc3)CC2)cc1	-1.7	0.2	1.6	-23.1*	-13.7
CCC/C(=C1/c2ccccc2C(=O)N1c1ccccc1)c1cnc(OC)nc1	-7.6	-2.2	-2.2	-2.1	0.3
Cc1onc(-c2ccccc2)c1C(=O)NC(=S)NNC(=O)c1cccnc1	-0.7	1.8	0.7	-32.2	-5.3
O=[N+]([O-])c1cccnc1N1CCN(c2ccccc2F)CC1	5.1	1.7	9.7	-34.5*	8.7
O=C(CNC(=O)c1ccc(Cl)cc1Cl)NCCCn1ccnc1	x	x	-1.5	x	-9.0
C=CCNC(=S)N1CCc2c([nH]c3ccccc23)C1C (stereo not given)	0.3	0.0	0.8	-33.4*	-14.2
FC(F)(F)c1ccc(N/N=C/c2cccnc2)nc1	-0.1	-2.5	-3.7	3.0	4.7
Cc1nc(N2CCOCC2)nc(Oc2ccccc2)c1[N+](=O)[O-]	0.5	-0.2	3.8	-43.2*	-12.1
CC(Oc1ccccc1)C(=O)Nc1nnc(S(=O)(=O)N2CCCCC2)s1 (stereo not given)	-1.2	1.2	-16.7	-3.5	4.5
SMILES	ERAP1 HTS inh	CFTR F508del cor	ARNT-TACC3 inh	Ecoli rRNA inh	PvdQ inh
Cc1ccc(N/C=C(\[N+](=O)[O-])S(=O)(=O)c2ccccc2)cc1	1.5	-1.0	-8.8	-21.6*	-12.9
CN1CCN(C(=O)C[C@@H]2CC[C@H]3[C@@H](COC[C@H](O)CN3C(=O)Nc3ccc(Cl)cc3)O2)CC1	1.0	-2.3	11.9	-33.8*	x
CC1CCCN(C(=O)Cc2cccc3ccccc23)C1 (stereo not given)	-1.0	-0.4	-1.1	-28.6*	-3.6
COc1ccc(Nc2nc3cc(-c4sccc4C)sc3c(=O)n2C)cc1OC	1.6	9.6*	x	1.3	x
COCc1cn(CC[C@@H]2CC[C@H](NC(=O)c3ccc(F)cc3)[C@@H](CO)O2)nn1	-0.7	-4.8	1.0	1.9	x
COc1ccc(/C=N/NC(=O)c2ccccc2O)cc1Cn1nnc2ccccc21	-1.6	-0.4	11.0	-23.0*	-8.5
O=[N+]([O-])c1ccc(/C=N/N/C(=N/c2ccccn2)c2ccccn2)cc1	-0.4	-2.3	15.5	7.1	-4.9
COc1ccc(-c2nc(CN3CCN(Cc4cccc(Cl)c4)CC3)c(C)o2)cc1	-0.4	2.1	10.2	-33.1*	-18.9
COC(=O)CNc1c(-c2ccccn2)nc2ccc(Br)cn12	x	x	62.2*	x	-14.4
COc1cccc(C(=O)N[C@H](C(=O)N2CCC[C@H]2C(=O)NC2CCCC2)C2CCCCC2)c1	3.2	-5.5	x	18.9	x
CCN(C(=S)Nc1cccnc1)c1cccc2ccccc12	-0.3	1.5	51.3*	77.2	1.0
Cc1ccc(NC(=O)Cc2nc(-c3c[nH]c(C(=O)N4CCCC4)c3)cs2)c(C)c1	-0.8	8.8*	-0.2	x	-21.6
Cc1noc(C)c1S(=O)(=O)Nc1ccc2c(c1)C(=O)N([C@H](C)CO)C[C@@H](C)[C@H](CN(C)S(=O)(=O)c1ccc(Cl)cc1)O2	0.7	-1.8	-15.9	-1.6	x
CNC[C@@H]1Oc2c(NC(=O)c3cc(C)nn3C)cccc2C(=O)N([C@@H](C)CO)C[C@@H]1C	2.1	-0.7	-7.2	9.3	x
Cc1cccc(N2CCN(C(=O)c3c(-c4ccccc4Cl)noc3C)CC2)c1C	0.6	14.4*	-15.3	-3.8	-13.2
C[C@H]1CN([C@@H](C)CO)C(=O)c2cccc(NC(=O)C3CCOCC3)c2O[C@H]1CN(C)S(=O)(=O)c1ccc(Cl)cc1	-11.8	-0.4	-0.5	0.0	x
COc1cc(-c2noc(C)c2C#Cc2ccsc2)cc(OC)c1OC	6.2	11.4*	-11.9	-4.2	20.8
CC=Cc1ccc2n(c1=O)C[C@H]1[C@H](CO)[C@@H](C(=O)NCCOC)[C@@H]2N1Cc1ccccc1 (mixture of isomers)	-0.2	-1.8	-0.5	0.8	x
COc1ccc2c(c1)/C(=C/c1cc(OC)c(OC)c(OC)c1)C(=O)N2	2.7	12.7*	-8.3	-2.9	-1.7
CC(C)NC(=O)N(C)C[C@@H]1Oc2ccc(NS(=O)(=O)c3cccs3)cc2C(=O)N([C@H](C)CO)C[C@H]1C	x	-1.6	x	6.0	x
O=C(CCc1c[nH]c2ccccc12)Nc1ccc(Nc2ccncc2)cc1	0.5	0.9	x	9.2	x
Cc1cc(C(=O)Nc2cccc3c2O[C@H](CN(C)C(=O)Nc2c(C)noc2C)[C@@H](C)CN([C@H](C)CO)C3=O)n(C)n1	0.7	-2.3	-6.3	0.1	x
NCCCNC(=O)c1ccc(/C=N/O)nc1	-2.9	-0.1	78.1*	x	-3.1
COc1ccccc1CNCC(=O)Nc1cc(S(=O)(=O)N2CCCCCC2)ccc1Cl	-1.1	1.9	2.6	-31.1*	-8.9

Assay outcomes (PubChem)
